S aureus helic: inhibitors of S. aureus replicative helicase, primary screen, biochemical, fluorescence unwinding readout | replicative DNA helicase (DnaC/DnaB), Staphylococcus aureus | AID 485395, 2010 | 120,000 compounds, 0.05% hits | purified S. aureus helicase, fluorescence unwinding assay | inhibition, % (test concentration not listed); in the data active means inhibition above about 25%, passing the limit was not always enough;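 further: 0% = mean of negative control wells and 100% = mean of positive control wells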
Sa growth 42C: S. aureus growth inhibition at 42 and 30 °C, primary screen, LtaS inhibitor project, RN4220, two temperatures; OD600, 20 h, 42 °C; active compounds read low; relative growth, % (no concentration beside the values); 170,000 compounds, 0.53% hits;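 active means relative growth at most 50% at the other temperature and 20+ points below 30 °C, or under 10% at both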
The depositor's hits bear a star; . = no result given; ! = a repeat was not active. The full list was thinned out, with hits kept by preference.

SMILES	S aureus helic	Sa growth 42C
c1ccc(-c2ccc3c(c2)c2c4n3CCN=C4CCC2)cc1	8	-0.2*
C=CCN(CC=C)S(=O)(=O)c1ccc(C(=O)Nc2nnc(COC)o2)cc1	-8	22
CCn1cc(C(=O)O)c(=O)c2cc(F)c(N3CCNCC3)cc21	.	-0.1*
CC(C)NC(=O)n1cc(F)c(=O)[nH]c1=O	-4	-0.6*
CN1CCN(S(=O)(=O)c2ccc(Oc3ccc(Br)cc3Cl)nc2)CC1	-5	79
CCCc1cc(=O)n2[nH]cc(-c3ccc(Cl)cc3)c2n1	36	-0.6*
COc1cccc(-c2nnc(NC(=O)c3ccc(S(=O)(=O)N(Cc4ccccc4)C(C)C)cc3)o2)c1	-3	0.4*
CC(C)CN(CC(C)C)S(=O)(=O)c1ccc(C(=O)O)cc1	2	92
CCOc1cccc(C(=O)Oc2cccc3ccc(C)nc23)c1	6	80
CCn1cc(CN(C)C(=S)Nc2sc3c(c2C(=O)OC)CCC(C)C3)c(C)n1 (stereo not given)	28	95
CC1=CC(=O)C=C(C)C1=NS(=O)(=O)c1ccccc1	18	-0.4*
CN(C)Cc1ccc2ccc3cccc4ccc1c2c34	50*	69
CCOC(=O)C1CCN(C(=O)Nc2ccccc2)CC1	-15	96
CCC(=O)O[C@H]1[C@H](O[C@@H]2[C@@H](C)[C@H](O[C@H]3C[C@@](C)(OC)[C@@H](O)[C@H](C)O3)[C@@H](C)C(=O)O[C@H](CC)[C@@](C)(O)[C@H](O)[C@@H](C)C(=O)[C@H](C)C[C@@]2(C)O)O[C@H](C)C[C@@H]1N(C)C	.	-0.9*
CCCC1CCC(c2ccc(C(N)=O)cc2)CC1 (stereo not given)	-12	74
N#Cc1cc(-c2ccc(Cl)cc2)no1	7	103
CC(C)N(CC(=O)c1cccs1)Cc1ccccc1	-10	-1.0*
CC1=C/C(=N/Nc2nc3ccccc3[nH]2)CC(C)(C)C1	15	-0.4*
O=C1C2SCCN2C(=S)N1c1cccc(C(F)(F)F)c1 (stereo not given)	.	46*
COc1ccc(NC(=O)c2nc(S(C)(=O)=O)ncc2Cl)cc1Cl	0	21
O=C(NCc1nc2ccccc2s1)c1cc(F)cc2c1OCOC2	.	104
O=C(O)c1ccccc1C(=O)N1CCCCC1	23	91
c1ccc(CNc2nnnn2-c2ccccc2)cc1	3	106
CNc1ccc(Br)cc1-c1n[nH]c(=S)[nH]c1=O	0	100
N#CCSc1ncnc2sccc12	-13	96
SMILES	S aureus helic	Sa growth 42C
Cc1ccc(CNC(=O)c2cn(C)c3ccc(S(=O)(=O)N4CCCC4)cc3c2=O)cc1	-17	94
O=c1c2c(nc3cc(-c4ccccc4)[nH]n13)CCC2	-3	100
O=C1C=CC(=O)N1c1cccc2ccccc12	10	91
CO[C@@]12[C@H](COC(N)=O)C3=C(C(=O)C(C)=C(N)C3=O)N1C[C@@H]1N[C@@H]12	.	0.0*
Cc1cc(=O)[nH]c(SCC(=O)Nc2ccc(N3CCCC3)cc2)c1C#N	14	87
O=C(CSc1nnc(Cc2ccccc2)o1)N1CCN(c2ccccc2)CC1	10	.
CCOC(=O)c1cc(-c2ccnn2C(=O)c2ccc(C)cc2)on1	5	90
CCc1ccc(S(=O)(=O)/N=C2/C=C(Nc3ccccc3)C(=O)c3ccccc32)cc1	9	83
Fc1c(F)c(F)c(Nc2ccccc2)c(F)c1F	-16	.
O=C(c1ccccc1)N1CCC(c2nc3c(nnn3Cc3ccccc3)c(=O)[nH]2)CC1	-1	2.9*
Cc1ccc(C(=O)OCCN2CCCCC2)cc1	6	90
O=C(OC[C@@H]1CCCN2CCCCC12)c1ccccc1 (stereo not given in full)	9	93
CCCCC(=O)OC1=C(C(=O)c2ccccc2)N(CC)S(=O)(=O)c2ccccc21	.	15
CC1(C)S[C@@H]2[C@H](NC(=O)COc3ccccc3)C(=O)N2[C@H]1C(=O)O	.	-0.9*
Cc1ccccc1Cn1c(=O)n(CCCS(=O)(=O)C2CCCCC2)c(=O)c2ccccc21	5	89
CC1(C)S[C@@H]2[C@H](NC(=O)Cc3ccccc3)C(=O)N2[C@H]1C(=O)O	.	-0.9*
CO[C@@H]1[C@@H](O[C@@H]2O[C@H](C)[C@@H](O[C@H]3C[C@@](C)(O)[C@H](O)[C@H](C)O3)[C@H](N(C)C)[C@H]2O)[C@@H](CC=O)C[C@@H](C)[C@@H](O[C@H]2CC[C@H](N(C)C)[C@@H](C)O2)/C=C/C=C/C[C@H](C)OC(=O)C[C@H]1O	.	21
CC(=O)Nc1cc(OC(C)=O)c2nonc2c1OC(C)=O	3	0.9*
CCS(=O)(=O)c1oc(-c2ccc(F)cc2)nc1S(=O)(=O)c1ccc(Br)cc1	.	85
CCN(CC)S(=O)(=O)c1ccc2oc(C(=O)NCCc3ccc(OC)c(OC)c3)c(C)c2c1	2	96
CC(=O)Nc1ccc(N2COc3ccc(NC(C)=O)cc3C2)cc1	9	92
Cc1cccc(Nc2nc3nonc3nc2Cl)c1	8	-0.4*
CC1CCCCN1C(=O)c1cnc2n(c1=O)CCS2 (stereo not given)	17	91
